High-throughput results as filed in PubChem BioAssay.
Sampled rows, rich in hits. Any-hit rate of the full collection: about 2.4%.
D2 ag-1: agonists of human D2 dopamine receptor. P14416. HEK293 T-REx D2 cells, calcium flux agonist mode. activation, % at 2 µM. hit rate 0.53% among 340,000. AID 485358;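 active = activation over 3 SD above normal in the single-dose calcium agonist read, cut at about 30% in these data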; note: 0% is about no effect
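Agonism scored from kinetic calcium signal (1 read/sec, 180 s) following compound pin transfer, after a 10 s baseline. Cells: HEK293 Trex line expressing inducible D2 receptor coupled to calcium, dye-loaded after overnight culture at 30 C.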
B2AR arrestin: recruits beta-arrestin to the human beta2-adrenergic receptor; beta-arrestin recruitment to beta2AR, cell-based reporter; P07550; AID 492947; hit rate 0.02% among 330,000; Potency, µM (doses to about 46.1 µM), without a hit: top-dose activation, usual class: activators; active = well fitted activation curve with a large enough effect; inconclusive = small, poorly fitted or top-dose-only effect;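 note: potency is the fitted concentration of half-maximal effect; 0% = DMSO controls and full agonism = EC100 isoproterenol or metaproterenol; nearly all actives have a fitted effect of over 65% in size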
Target sequence (P07550 whole entry, looked up): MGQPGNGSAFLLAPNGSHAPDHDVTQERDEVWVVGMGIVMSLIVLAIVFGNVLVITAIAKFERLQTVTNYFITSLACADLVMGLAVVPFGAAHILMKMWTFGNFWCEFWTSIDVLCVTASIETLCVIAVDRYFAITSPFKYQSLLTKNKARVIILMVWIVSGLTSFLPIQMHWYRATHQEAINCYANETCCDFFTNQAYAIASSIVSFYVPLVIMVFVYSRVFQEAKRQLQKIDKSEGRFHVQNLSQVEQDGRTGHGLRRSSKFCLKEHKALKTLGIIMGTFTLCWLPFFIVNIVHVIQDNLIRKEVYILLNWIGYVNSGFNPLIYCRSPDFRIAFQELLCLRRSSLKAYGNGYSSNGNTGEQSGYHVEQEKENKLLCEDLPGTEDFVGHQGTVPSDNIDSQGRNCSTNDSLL
D2 ag-2: agonists of human D2 dopamine receptor (beta-arrestin); hit rate 0.084% among 360,000; activation, % (test concentration not listed); AID 624465; P14416; DiscoveRx PathHunter D2 beta-arrestin, luminescence, 90 min; 100% = 57 uM dopamine signal; in the data active = activation above about 40%; inconclusive = between about 15% and that limit
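DiscoveRx PathHunter D2 beta-arrestin cells (2,100/well) attached overnight, then compound-stimulated 90 min at 37 C in HBSS/10 mM HEPES/0.1% Tween-20 buffer; beta-galactosidase complementation read by luminescence after 1 h at ambient temperature. Dopamine 57 uM final (EC100) as control.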
D2 PAM-1: positive allosteric modulators of human D2 dopamine receptor; P14416; HEK293 T-REx D2, calcium flux, EC20 dopamine potentiation; potentiation, % at 10 µM; hit rate 0.34% among 340,000; AID 485347;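 active = potentiation over 3 SD above the plate norm, cut at about 30% in these data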; note: 0% is about no effect
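Using a no-wash calcium dye in inducible, force-coupled HEK293 Trex cells expressing D2, we tracked fluorescence each second for 180 s after compound, then for 180 s after EC20 dopamine to detect augmented signalling.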
D2 PAM-2: positive allosteric modulators of human D2 dopamine receptor. DiscoveRx D2 beta-arrestin cells, luminescence, 90 min; 100% = 57 uM dopamine signal. potentiation, % (test concentration not listed). hit rate 0.23% among 360,000; in the data active = potentiation above about 50%; inconclusive = mostly about 30% to 49%
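PathHunter beta-arrestin assay in DiscoveRx D2 cells. Compounds were added with an EC20 of dopamine (50 nM final) for 90 min at 37 deg C. Luminescence was read 1 h after detection reagent, with 57 uM dopamine as the EC100 control.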
D2 antag: D2 dopamine receptor (human) antagonism; hit rate 2% among 340,000; inhibition, % at 10 µM; HEK293 TREx D2 cells, calcium flux, dopamine EC80; AID 485344; in the data active = inhibition above about 30%; inactive = below that, where a call was filed; note: 0% is about no effect
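Calcium mobilization kinetics were recorded at 1 s intervals in tetracycline-induced HEK293 T-REx D2 cells, first for 180 s after compound addition and then 180 s after EC80 dopamine.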
Active calls of the source: *; ? = inconclusive; . = no result shown; ! = a repeat was not active.

SMILES	D2 ag-1	B2AR arrestin	D2 ag-2	D2 PAM-1	D2 PAM-2	D2 antag
O=[N+]([O-])c1ccc(N2CCN(Cc3ccc([N+](=O)[O-])o3)CC2)cc1	1	-1%	11	-8	6	19
Cc1cc(C)c(C(=O)c2ccc(C(=O)N(C(C)C)C(C)C)cc2)c(C)c1	2	2%	-4	-20	-23	-2
COc1ccc(COCC(O)CN(Cc2ccccc2)C(C)C)cc1OC (stereo not drawn)	1	-1%	0	-3	-6	31*
Cc1ccc(CNC(=O)CS(=O)(=O)Cc2nc(-c3ccccc3C)oc2C)cc1	0	.	.	-15	.	.
CCc1cccc(C)c1NC(=O)c1cccc(N(C)C)c1	1	0%	-3	-2	-21	-4
O=C1c2ccccc2C(Nc2ccc(S(=O)(=O)N3CCOCC3)cc2)N1c1ccccn1 (stereo not drawn)	-2	1%	-7	3	-9	-5
CCOc1ccc(C(=O)NC(C)C2COc3ccccc3O2)cc1 (stereo not drawn)	-1	0%	2	-12	-5	-12
COc1cc(C(CCN2CCCC(C)C2)c2c(OC)cc(OC)c3c2OC(=O)CC3c2ccc(N(C)C)cc2)cc(OC)c1OC (stereo not drawn)	0	3%	1	-21	-110	-43
CC(C)(C)Cn1c(=O)[nH]c(=O)c2cc([N+](=O)[O-])cnc21	-1	-2%	-2	-1	-6	35*
Cc1c(C(=O)N2CCCC2)oc2c1-c1nn(CC(=O)NCCCN3CCCCC3)cc1CC2	-1	0%	1	-6	-30	37*
COc1ccc(CCNC(=O)CN(C)S(=O)(=O)c2cccs2)cc1	0	2%	-3	-11	6	32*
c1ccc(-c2ccccc2OCCN2CCCC2)cc1	0	0%	5	-22	-25	82*
COc1ccc(-c2nn(-c3ccccc3)cc2/C=N/Nc2ccc(Cl)c(C(=O)O)c2)cc1OC	-1	0%	-1	16	-10	2
Cc1cc(N2CCCC2)ccc1/C=C1\NC(=S)N(C)C1=O	36*	?	-1	-7	-5	10
CC(Oc1ccccc1)C(=O)N1CCN(S(=O)(=O)c2ccc(OC(F)(F)F)cc2)CC1 (stereo not drawn)	.	.	-1	.	-4	.
COc1ccc(NC(=O)c2ccc(CN3CCc4ccccc4C3)cc2)c(OC)c1	0	-1%	-1	-16	-3	-13
CCC(C)NC(=O)C1CCN(C(=O)c2ccccc2)CC1 (stereo not drawn)	0	-1%	0	6	-5	9
CCN(CC)C(=O)CSc1nc2sc3c(c2c(=O)n1CCCOC)CCC3	0	0%	-1	-7	-2	-8
Cc1c(NC(=O)COC(=O)C23CC4CC(CC(Br)(C4)C2)C3)c(=O)n(-c2ccccc2)n1C	3	0%	1	10	-6	3
CC(=O)Nc1ccc(N2C(=O)c3cccc4c(O)ccc(c34)C2=O)cc1	64*	0%	12	-8	18	27
CCCCN(CC)CCNC(=O)c1cc2c(-c3ccccc3F)nn(C)c2s1	1	0%	44*	-4	8	-28
CN(C)CCNc1ccc(Cl)cc1[N+](=O)[O-]	0	-1%	-2	-20	-43	-7
COc1ccccc1N1CCN(C2CCCN(S(=O)(=O)c3ccc(C)cc3)C2)CC1 (stereo not drawn)	1	0%	-4	-19	-52	66*
O=C(O)c1nn2cc(CCO)cnc2c1Cl	1	-1%	1	34*	-5	-6
CCn1nnnc1-c1ccc(OC)c(S(=O)(=O)NCc2ccccc2)c1	0	0%	-3	1	4	33*
SMILES	D2 ag-1	B2AR arrestin	D2 ag-2	D2 PAM-1	D2 PAM-2	D2 antag
COCCCNC(=O)c1ccc(C)c(-n2c(C)nc3cccnc32)c1	0	.	.	-3	.	.
CCOc1ccc(CNC(=O)c2ccc3c(c2)N(CC)CCS3)cc1	1	0%	1	-17	-10	61*
COc1ccc(Cc2nnc(Nc3ccc(Cl)cc3)[nH]c2=O)cc1	-1	6%	4	-1	0	-4
CCN1CCN(CCC(=O)Nc2ccc3c(c2)OCO3)CC1	0	7%	2	-7	-4	0
O=C(CN(C(=O)c1csnn1)c1ccc(F)c(Cl)c1)NC1CCCCC1	0	0%	-1	-5	3	-13
O=C(COC(=O)COc1ccc(Br)cc1)NNC(=O)c1ccccc1	.	0%	-1	.	-15	.
O=C(c1ccc([N+](=O)[O-])o1)N1CCN(Cc2ccccc2)CC1	0	-1%	6	3	-22	5
Cc1ccc(C(C(=O)NC2CCCCC2)N(CCCN2CCOCC2)C(=O)c2snc(C(N)=O)c2N)cc1 (stereo not drawn)	0	-1%	-3	-18	-19	49*
CCCNC(=O)NC(=O)CSc1nc2cc(C(=O)OC)ccc2c(=O)n1-c1ccccc1	1	0%	-3	12	-7	-6
CC(C)(C)n1nnnc1C(c1ccccc1)N1CCN(C/C=C/c2ccccc2)CC1 (stereo not drawn)	.	.	-3	.	-13	.
O=C(Nc1cccc(C(F)(F)F)c1)c1cc2ncc(Br)cn2n1	1	0%	-2	-25	-5	53*
Cc1cccc(C(=O)OCC(=O)NC2CC2)c1O	.	5%	-1	.	-8	.
O=C1CCN(Cc2cccnc2)CCN1[C@H](CO)c1ccccc1	0	1%	0	-8	-6	0
O=C(OCC(=O)c1c[nH]c2ccccc12)c1ccco1	0	0%	-1	-6	8	6
COc1cccc(-n2nnc3c(=O)n(CC(=O)OCc4ccccc4)cnc32)c1	0	0%	2	50*	5	-7
Cc1ccc(S(=O)(=O)Nc2ccc3c(c2)C(=O)c2ccccc2-3)cc1	.	.	-7	.	-6	.
COc1ccc(C(=O)C2C(c3ccc(-c4ccccc4[N+](=O)[O-])o3)NC(=O)NC2(O)C(F)(F)F)cc1 (stereo not drawn)	-1	2%	9	-6	28	5
Cc1ccc(CSCC(=O)Nc2ccccc2C(=O)O)cc1	-3	0%	5	-1	52*	-9
O=C(Cn1nc(C(F)(F)F)c2c1CCCC2)Nc1ccc2c(c1)OCO2	1	0%	-4	32*	-12	-6
COc1ccc2nc(SCC(C)=O)c(C#N)cc2c1	14	-4%	-1	7	-2	-3
O=C(c1ccc2c(c1)OCCO2)N(Cc1cccnc1)c1nc2ccc(Cl)cc2s1	0	.	.	7	.	.
Cc1cccc(C)c1OCc1n[nH]c(=S)n1N	2	0%	14	-5	-21	43*
Cc1ccc(N=Cc2sc(O)c3ccccc23)c(C)c1	11	-2%	-7	-9	?	58*
